Over roughly 68,000 sequences, “fluorescence intensity (a.u.)” has its median near 9,100; the highest 2% begin near 16,000. Many of the other results were omitted from the sample, so the highest values are more common in it than they were.
Biological target: OsWRKY34 (Oryza sativa, UniProt Q0JBA9 1-250)
Test: protein-binding microarray (RPBM); PBS, 2% BSA, 51.3 ng/ul salmon testes DNA, 50 uM zinc acetate, 200 nM TF, 25 C, 1 h; high values mean tight binding
Settings: protein: recombinant; tags: N-terminal polyhistidine and DsRed monomer fusion (pET32a); label: CyDye5-dUTP incorporated in the synthesized complementary strand; 3' TTTTT single-stranded linker to array surface; dsDNA, one strand shown
In short: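 Per-feature fluorescence intensity (arbitrary units), read on an Axon 4000B scanner, is the binding signal. Transcription factors carrying an N-terminal polyhistidine tag and DsRed fusion were expressed in E. coli BL21-CodonPlus and purified on Ni–NTA. A custom Agilent array, made double-stranded by primer extension with Cy5-dUTP and blocked with 2% BSA, was incubated with 200 nM protein in PBS, 2% BSA, salmon testes DNA and 50 µM zinc acetate at 25 °C for 1 h and then washed.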

OsWRKY34, sequence (Q0JBA9 entry or part of it): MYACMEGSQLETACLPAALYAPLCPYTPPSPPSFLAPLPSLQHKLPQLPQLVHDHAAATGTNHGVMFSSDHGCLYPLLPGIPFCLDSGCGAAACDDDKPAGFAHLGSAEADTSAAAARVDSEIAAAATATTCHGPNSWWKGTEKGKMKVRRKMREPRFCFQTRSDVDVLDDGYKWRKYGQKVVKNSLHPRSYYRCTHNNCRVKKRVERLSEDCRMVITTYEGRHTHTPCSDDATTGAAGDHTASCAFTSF

Sequence	binding signal
GAGCACATACTTTGGTCATTAATGGTGATTATAATGATATCGGAGTCACCTAGTGCAG	8820 fluorescence intensity (a.u.)
AACTTTTTCATGTCACTTCACTTTTTTTTGTTAGCAGCCTCGGAGTCACCTAGTGCAG	11200 fluorescence intensity (a.u.)
TAGTCCGTTCTGTTGTCATCTACTACTCTTGTTTGTGTTTCGGAGTCACCTAGTGCAG	16100 fluorescence intensity (a.u.)
TTGCTCTCACATTTCGTGCACTACATCTTCTCGGTGGTCCCGGAGTCACCTAGTGCAG	8380 fluorescence intensity (a.u.)
CACATATTGATCTATTCTACTAAATTTTTTTTATGACTTTCGGAGTCACCTAGTGCAG	8630 fluorescence intensity (a.u.)
AAAGGAATGGCCCAAATAAACAAGTTTTTTCCTAAAATAACGGAGTCACCTAGTGCAG	63000 fluorescence intensity (a.u.)
CCTGTTACCTGTTTGGCTGACTTGGTCAAACACAACTCACCGGAGTCACCTAGTGCAG	9460 fluorescence intensity (a.u.)
ACGCCGTTGACTTTTTAAGCAACATTTGACCATTCGTTTTCGGAGTCACCTAGTGCAG	30000 fluorescence intensity (a.u.)
TGTAGTCCCGCGTCGCACGGCATCCGGCCGGCCTCTCCTACGGAGTCACCTAGTGCAG	8760 fluorescence intensity (a.u.)
GAACCCACATCCCACCATGACGCGCAATTACCTCATTATCCGGAGTCACCTAGTGCAG	17000 fluorescence intensity (a.u.)
ATTATATGTCATTTGACTTTTCTCTTAGCTAAAGTTCTTTCGGAGTCACCTAGTGCAG	9800 fluorescence intensity (a.u.)
GTATTTTAAGCATATTTTTTCGTTTTTTATATTTGTAAAACGGAGTCACCTAGTGCAG	11000 fluorescence intensity (a.u.)
CTCCGTTTGTAAATATTTGACGCCGTTGACTTTTTAAAATCGGAGTCACCTAGTGCAG	22700 fluorescence intensity (a.u.)
TTCTTCTTGGTGGTGGTGGGGCCTGGAAACTATGTGACTTCGGAGTCACCTAGTGCAG	18200 fluorescence intensity (a.u.)
ATTGGGGCGGCGGTGGCGGGCTAGGGTTTCGTAGATTCGACGGAGTCACCTAGTGCAG	9960 fluorescence intensity (a.u.)
TTGTTGTTTTTCGGTACTGTTGATTGAATTAGTGTTATGTCGGAGTCACCTAGTGCAG	8120 fluorescence intensity (a.u.)
TGCTGCTGGTTACTTGTATTAATACATTATAGAAAATGAGCGGAGTCACCTAGTGCAG	8070 fluorescence intensity (a.u.)
TAAGACGAATGGTCAAACATGTAAGAAAAAGTCAACGGTACGGAGTCACCTAGTGCAG	12900 fluorescence intensity (a.u.)
TCCCCGTTACCGAGCGCCGCCGCCTCCGCCTCCACCTCTACGGAGTCACCTAGTGCAG	10100 fluorescence intensity (a.u.)
CGTCCTTATTGTGGTTTTCCACGTGTTTGTCTCTGTGTTTCGGAGTCACCTAGTGCAG	13300 fluorescence intensity (a.u.)
GGGAGGAGGAGGAGGAGAAGGGCGGCGGGAGGAGGGGCGACGGAGTCACCTAGTGCAG	14000 fluorescence intensity (a.u.)

Sequence	binding signal
TGTTGGGTTGGGTTGGGTTGGGTTGGGTCCGTCCGATGAACGGAGTCACCTAGTGCAG	24200 fluorescence intensity (a.u.)
CTCCGTAAGCTCCAGCCCACTGCCACCGCTGCTCCAGCTACGGAGTCACCTAGTGCAG	8250 fluorescence intensity (a.u.)
ACGCGGCCGCCGAGCTGGACTCCTCATCCCCAGCTTCGCTCGGAGTCACCTAGTGCAG	8600 fluorescence intensity (a.u.)
ATTAACAGCCTAGCTAGCTAGTGATCAGTGTTGACCGTTGCGGAGTCACCTAGTGCAG	8200 fluorescence intensity (a.u.)
ATAAAACAAATGATCAAACGTTGAATAAAAAGTCAACGGCCGGAGTCACCTAGTGCAG	11100 fluorescence intensity (a.u.)
TGGATGATTTTGCCATTTTTTTCATTGCTGGTGCGGTGGTCGGAGTCACCTAGTGCAG	8460 fluorescence intensity (a.u.)
TCAATTTTCTTGTTGACTCGGTGTTTTTGACTGTGGTCAACGGAGTCACCTAGTGCAG	10900 fluorescence intensity (a.u.)
GCTACTGGTGCCGGCCGCCGTCCTCCTGCTTCCGCCGCCGCGGAGTCACCTAGTGCAG	9560 fluorescence intensity (a.u.)
CGCGCCCTCCTCCGCCGCCGCTCGCCGCCGTTCGTCTCCGCGGAGTCACCTAGTGCAG	9840 fluorescence intensity (a.u.)
AAAAACGTCTCAATTGTAAGCTCACTATCTAACAATTTTCCGGAGTCACCTAGTGCAG	11200 fluorescence intensity (a.u.)
GGCCATAGCGTGTATTGTTGTGTTTGTGTGTAAAATTTTTCGGAGTCACCTAGTGCAG	11300 fluorescence intensity (a.u.)
CGGTGTACTACTTTTATATATGCAAACCTTTATTGCCTGACGGAGTCACCTAGTGCAG	10300 fluorescence intensity (a.u.)
ACCTTTCCTTTCATCTCTTCCGCTGGTTTTGTGGGATATTCGGAGTCACCTAGTGCAG	12800 fluorescence intensity (a.u.)
ACAGAACGAACCACCTATACGTACGTTTTCTCTCTTTTGACGGAGTCACCTAGTGCAG	8040 fluorescence intensity (a.u.)
GATAACATGTTGTAGTCTTCCAGGGGTGGGTGTTAGCTGTCGGAGTCACCTAGTGCAG	16700 fluorescence intensity (a.u.)
TGTTAACTTTTTAGTACGTGTTTGACTATTCGTTTTATTCCGGAGTCACCTAGTGCAG	12800 fluorescence intensity (a.u.)
CGTTGAGTTGGTTTAGGGGTGGACTGATTTGCCTTTGCCCCGGAGTCACCTAGTGCAG	12900 fluorescence intensity (a.u.)
CTGCACTGTTTGCCTCAGTTGGGTTGGTTTGGTTTGGTTGCGGAGTCACCTAGTGCAG	48200 fluorescence intensity (a.u.)
GGTTTGTTTGTCAACCTCGGGGTGGTTGGGTACTTGGGTTCGGAGTCACCTAGTGCAG	11000 fluorescence intensity (a.u.)
CCTTTTTAGTCGGACTTCTTTTTCTTTTTTACCGACTTTGCGGAGTCACCTAGTGCAG	10300 fluorescence intensity (a.u.)
GTGCTGGAGGGAGGGAACGGGGAACGTGGCAACTGACACGCGGAGTCACCTAGTGCAG	9030 fluorescence intensity (a.u.)
